CHX counter: counter-screen for Shiga toxin inhibitors: cycloheximide protein synthesis inhibition; cell reporter, cycloheximide protein synthesis inhibition counterscreen; max response, %; 12% of 300,000 active; AID 2314; in the data active = max response mostly above about 13%, no sharp cut-off; inactive = mostly below about 14%; note: read at 38.3 µM for the half of the compounds with a filed dose
AMA1 RON2 block: AMA1-RON2 (P. falciparum) interaction inhibition; AlphaScreen AMA1-biotinylated RON2 peptide binding; Potency, µM (doses to about 58.2 µM), hits mostly inhibitors; 0.2% of 360,000 active; note: nearly all actives have a fitted effect of over 45% in size
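AMA1 (3D7) with his tag at 25 nM final met compounds first, then biotinylated RON2 peptide at 25 nM; detection used donor plus acceptor beads, 10 µg/mL apiece, read by AlphaScreen after 30 min at room temperature.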
Pf growth 48h: inhibits P. falciparum growth in the first generation, 48 h. P. falciparum luciferase growth in erythrocytes, 48 h. Potency, µM (top dose mostly 28.7 µM), hits mostly inhibitors. 5.9% of 310,000 active
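Luminescence readout; reporter = integrated firefly luciferase in P. falciparum. RBC culture at 2% hematocrit, 0.1% parasitemia final, 37 C/5% CO2; decreased signal taken as growth inhibition.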
SARS PLpro yeast: blocks SARS-CoV papain-like protease in a yeast assay | 0.19% of 330,000 active | S. cerevisiae expressing SARS-CoV PLpro, growth rescue | Potency, µM (titrated, usually from 32.9 µM), actives largely listed as activators; calls by dose curve; note: nearly all actives have a fitted effect of over 55% in size
Pf growth 96h: P. falciparum growth inhibition at 96 hours | Potency, µM (highest dose often 28.7 µM), most hits filed as inhibitors | 6.9% of 320,000 active | P. falciparum luciferase reporter growth, 96 h
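Erythrocytes infected with luciferase-expressing P. falciparum were dispensed at 2% hematocrit and 0.05% parasitemia (final), then incubated with compounds 96 hours at 37 C in 5% CO2. Luminescence after detection reagent addition reported growth.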
Shiga inhibitor: inhibitors of Shiga toxin in Vero cells. Vero cells, Shiga toxin protein synthesis inhibition reporter. inhibition, % at 38.7 µM. 9.2% of 290,000 active; in the data active = inhibition mostly above about 28%, no sharp cut-off; inactive = mostly below about 43%
Of the large screens only hits and unclear results are named; the others gave an inactive call. Rows were chosen to be rich in hits. Some 19% of all compounds tested hit in one or more screens of this group. Unless noted, calls come from the whole dose curve; as a rule, active = well fitted curve in the direction sought with a large enough effect; inconclusive = small, poorly fitted or top-dose-only effect, or another doubt; inactive = no such curve, though single readings can be large; an effect the other way counts as inactive or inconclusive.

COCCNC(=O)C1(C)CCCN(Cc2noc(-c3ccccc3OC)n2)C1 (configuration not stated)	none (no result: CHX counter, Pf growth 48h, SARS PLpro yeast, Pf growth 96h, Shiga inhibitor)
COc1ccc(N2CCN(C(=O)c3oc4ccccc4c3NC(=O)Cc3ccc(OC)c(OC)c3)CC2)cc1	AMA1 RON2 block inconclusive, Pf growth 48h inconclusive
O=C(CN1CCC(Cc2ccccc2)CC1)NCCc1ccc(F)cc1	Pf growth 48h inconclusive, Pf growth 96h inconclusive
O=C(c1cc(COc2ccc(F)cc2Cl)on1)N1CCc2sccc2C1	CHX counter 26.4, Shiga inhibitor 43.1
CN(C)c1ccc(N=Nc2ccccc2C(=O)OCC(=O)N(C)C2CCCCC2)cc1	CHX counter 27, Pf growth 96h inconclusive, Shiga inhibitor 29
N=C1/C(=C\c2ccc(-c3cccc(C(=O)O)c3)o2)C(=O)N=C2SC=C(c3ccccc3)N12	CHX counter 26, Shiga inhibitor 56
O=C(CN(C1CCCCC1)S(=O)(=O)c1ccc(Cl)cc1)NCc1cccnc1	Pf growth 48h inconclusive
Clc1ccc2nc(CSc3nc4ccccc4o3)cn2c1	CHX counter 37, Pf growth 96h inconclusive, Shiga inhibitor 129
O=C(NCCc1csc(-c2cccnc2)n1)c1ccccc1Br	Pf growth 48h inconclusive
Cc1ccc(CNc2oc(-c3ccco3)nc2C#N)cc1	none
N/C(=N\OC(=O)COc1ccc(Br)cc1Cl)c1ccccn1	CHX counter 50
O=C1CC[C@@H](CN(Cc2ccccc2)Cc2cn[nH]c2-c2cc3ccccc3o2)N1	Pf growth 48h inconclusive, Pf growth 96h 14.7µM
O=C(NCCC1=CCCCC1)NC1CCCCC1	CHX counter 45, Shiga inhibitor 72
O=C(Nc1cccc2c1CCCC2)c1cccc(F)c1	none
Cc1ccc(C2=NN=C(NC(=O)CSc3nncn3C)SC2)cc1	Pf growth 48h inconclusive
COc1cc2cc(CN(CCc3cccc(C)c3)C(=S)NCCCN(C)C)c(=O)[nH]c2cc1OC	Pf growth 48h 13.1µM
CN(C)C(CNC(=O)C1CCN(S(=O)(=O)c2ccccc2C(F)(F)F)CC1)Cc1ccccc1 (configuration not stated)	Pf growth 48h inconclusive, Pf growth 96h 9.3µM (no result: CHX counter, Shiga inhibitor)
c1csc(-c2nc3ccccn3c2NC2CCCCC2)c1	none
COc1ccc(C(=O)Cn2c(=N)n(C)c3ccccc32)cc1	CHX counter 60.5, Shiga inhibitor 85.4
CC1CC1C(=O)Nc1nc(-c2ccccc2)cs1 (configuration not stated)	CHX counter 39, Shiga inhibitor 84 (no result: Pf growth 48h)
CC(C)(C)OC(=O)C[C@@H]1C/C=C\C[C@H](CC(=O)NCCO)C(=O)N[C@@H](Cc2ccccc2)COC1=O	none (no result: CHX counter, Pf growth 48h, Pf growth 96h, Shiga inhibitor)
CC1OC2(OC1C)C(=O)Nc1ccccc12 (configuration not stated)	none (no result: Pf growth 48h)
CCNCCNC(=O)c1c(O)c2c([nH]c1=O)CCCC2	none
COC(=O)c1ccc(N)cc1O	Pf growth 96h 10.4µM (no result: Pf growth 48h)
O=C(CSc1nnc(-c2cccc(F)c2)o1)N1CCCC1	CHX counter 23
N#C/C(=C/c1cccc(O)c1)C(=O)NCc1ccc(Cl)cc1	Pf growth 48h inconclusive
COc1cc(NC(C)=O)c2ncccc2c1[N+](=O)[O-]	none
Fc1ccc(NC(=S)Nc2cccnc2)cc1	none
COc1ccc(NC(=O)Cc2ccc(Cl)cc2Cl)cn1	none
CCn1cc(C(=O)NCc2cccc(F)c2)c(=O)c2cc(F)c(N3CCN(C(=O)c4ccco4)CC3)cc21	Pf growth 96h 2.08µM (no result: Pf growth 48h)
CCc1nn2c(=O)cc(CSCC(=O)Nc3ccccc3F)nc2s1	Pf growth 96h inconclusive
CCN(CC)c1ccc(/C=N/n2c(C)nc3ccccc3c2=O)cc1	none (no result: Pf growth 48h)
COc1ccc(NS(=O)(=O)c2cccc(C(=O)NCC(c3ccccc3OC)N3CCCC3)c2)cc1 (configuration not stated)	Pf growth 48h 10µM, Pf growth 96h inconclusive (no result: CHX counter, Shiga inhibitor)
CCCCn1c(N)c(N(CC(C)C)C(=O)c2cc3ccccc3cc2OC)c(=O)[nH]c1=O	none (no result: CHX counter, Pf growth 48h, SARS PLpro yeast, Pf growth 96h, Shiga inhibitor)
C=CCN(c1ccc(F)cc1)S(=O)(=O)c1cc(C(=O)OCC(=O)N(C)C2CCS(=O)(=O)C2)ccc1Cl (configuration not stated)	Pf growth 48h inconclusive
O=C(COC(=O)C1CCC1)NCc1ccc(Cl)cc1Cl	none (no result: CHX counter, Shiga inhibitor)
CNS(=O)(=O)/C=C/c1ccccc1	none
O=[N+]([O-])c1cc(O)c2ncccc2c1	CHX counter 22, Pf growth 48h inconclusive, Pf growth 96h inconclusive
CCC(=O)Nc1ccccc1	none
COC(=O)COc1ccc(S(=O)(=O)N2CCCCC2)cc1[N+](=O)[O-]	none
C[C@H](NC(=O)c1nc[nH]c1C(=O)N[C@@H](Cc1ccccc1)C(=O)OC(C)(C)C)C(=O)OC(C)(C)C	Pf growth 48h 7.4µM, Pf growth 96h inconclusive
COc1ccccc1C(=O)N/C(=C\c1cn(C)c2ccccc12)C(=O)NCCN1CCOCC1	none (no result: CHX counter, Pf growth 48h, SARS PLpro yeast, Pf growth 96h, Shiga inhibitor)
O=C(CCN1C(=O)c2ccccc2C1=O)NCc1ccc(Cl)cc1	none
O=C(NCCc1ccccn1)/C(=C/c1ccco1)NC(=O)c1ccccc1	CHX counter 33, Shiga inhibitor 49
COc1ccccc1CN1C[C@@H]2C[C@@H](c3[nH]c4c(C)cccc4c3C)N3CCC[C@@]23C1=O	Pf growth 48h 6.6µM, Pf growth 96h 12µM
CCc1ccc(C(C)NC(=S)NC2CCCCC2)cc1 (configuration not stated)	Pf growth 48h inconclusive, SARS PLpro yeast inconclusive
COc1cccc(CNC(=O)CC2C(=O)NCCN2Cc2ccoc2)c1OC (configuration not stated)	Pf growth 48h inconclusive, Pf growth 96h 11.7µM
CCCCCc1ccc(OCCCC[n+]2cccc(C)c2)c(CCCCC)c1	none
C1=C(c2ccccc2)Nc2ccccc2N=C1c1ccccc1	Shiga inhibitor 36
COc1ccc(CCNC(=O)COC(=O)/C=C/c2ccc(OC)cc2OC)cc1	none (no result: CHX counter, Pf growth 48h, Pf growth 96h, Shiga inhibitor)
Cn1c(=O)cc(SCC(=O)NCCC2=CCCCC2)c2ccc(Cl)cc21	Pf growth 96h 14.7µM
Cc1cc(C)c(C)c(C(=O)CSc2nnc(-c3ccc4[nH]c(C)c(C)c4c3)o2)c1C	Pf growth 48h 13µM, SARS PLpro yeast inconclusive, Pf growth 96h inconclusive
S=C(NCCc1cccc(Cl)c1)NC1CCCCC1	CHX counter 59, Shiga inhibitor 77
CC(C)N(C(=O)Cn1cc(S(=O)(=O)CC(=O)NCc2ccccc2)c2ccccc21)C(C)C	none
CCOC(=O)/C=C/C(=O)OCC(=O)NCc1ccccc1	CHX counter 16, Pf growth 96h inconclusive
O=C(Nc1cccc(Cl)c1)N1CCN2C(=O)c3ccccc3C12c1ccccc1 (configuration not stated)	Pf growth 48h 16.5µM, SARS PLpro yeast inconclusive, Pf growth 96h 10.4µM
COc1ccc(CC(=O)Nc2nc(OCC(F)(F)F)cnc2-c2ccc(Cl)cc2Cl)cc1	none (no result: CHX counter, Pf growth 48h, SARS PLpro yeast, Pf growth 96h, Shiga inhibitor)

Source: PubChem
